Test results published in the supplement of paper PMC11732987, “Enantioselective OTUD7B fragment discovery through chemoproteomics screening and high-throughput optimisation” (Communications Chemistry, 2025).

How the values were obtained:
Assay in all cases: log2 ratio of Biotin-Ahx-Ub-VS probe labelling (fragment/DMSO); higher = less target engagement (more negative = stronger competition), active = hit call of the paper (q ≤ 0.05, log2 ratio ≤ -1)
Conditions in all cases: compound concentration: 200 uM; treatment time: 3 h
USP34 = USP34 (UniProt Q70CQ2)
Method in brief: (§1)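 Average log2 ratios of fragment over vehicle were obtained by unpaired t-test from global-median-normalised Spectronaut label-free quantities. Proteins with ≥2 unique peptides were included. HEK293T lysate (495 µg per sample) was treated in triplicate with fragment at 200 µM or vehicle for 3 h, then with Biotin-Ahx-Ub-VS at 0.5 µM final for 1 h, and labelled DUBs were NeutrAvidin-enriched and run by diaPASEF LC-MS/MS.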

USP36 = target: T1, USP36 (UniProt Q9P275)
T1 sequence (whole entry): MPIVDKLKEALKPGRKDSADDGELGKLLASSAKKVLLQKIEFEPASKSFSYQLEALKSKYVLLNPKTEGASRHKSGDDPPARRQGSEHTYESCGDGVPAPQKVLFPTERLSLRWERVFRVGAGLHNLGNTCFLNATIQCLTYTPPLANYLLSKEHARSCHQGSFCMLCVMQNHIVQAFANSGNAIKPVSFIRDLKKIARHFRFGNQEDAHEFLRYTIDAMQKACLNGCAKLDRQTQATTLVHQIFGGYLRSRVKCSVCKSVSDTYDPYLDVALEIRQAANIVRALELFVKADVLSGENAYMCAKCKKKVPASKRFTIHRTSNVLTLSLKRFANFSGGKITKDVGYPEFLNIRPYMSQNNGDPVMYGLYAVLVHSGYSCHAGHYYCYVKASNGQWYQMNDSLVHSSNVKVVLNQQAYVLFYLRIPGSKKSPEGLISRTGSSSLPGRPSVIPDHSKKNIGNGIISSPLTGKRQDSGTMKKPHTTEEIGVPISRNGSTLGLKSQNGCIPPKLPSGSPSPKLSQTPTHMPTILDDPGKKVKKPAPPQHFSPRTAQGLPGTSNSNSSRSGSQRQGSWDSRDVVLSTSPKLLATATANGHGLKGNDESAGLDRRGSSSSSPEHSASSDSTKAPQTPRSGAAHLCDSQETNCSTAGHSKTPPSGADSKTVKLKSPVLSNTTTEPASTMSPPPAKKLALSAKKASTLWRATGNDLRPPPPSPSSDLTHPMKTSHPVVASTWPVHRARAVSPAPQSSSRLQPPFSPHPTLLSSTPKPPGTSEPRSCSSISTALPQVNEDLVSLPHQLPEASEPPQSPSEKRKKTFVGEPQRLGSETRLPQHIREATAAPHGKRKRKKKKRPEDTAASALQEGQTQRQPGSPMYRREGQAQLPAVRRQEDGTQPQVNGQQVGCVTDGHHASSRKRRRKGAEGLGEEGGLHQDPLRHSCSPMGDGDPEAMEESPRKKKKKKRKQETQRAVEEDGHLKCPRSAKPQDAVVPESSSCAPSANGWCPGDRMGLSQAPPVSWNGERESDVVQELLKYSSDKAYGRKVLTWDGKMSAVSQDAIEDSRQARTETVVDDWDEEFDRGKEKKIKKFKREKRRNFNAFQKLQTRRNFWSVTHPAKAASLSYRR
Method in brief: as §1

USP38 = target: T2, USP38 (UniProt Q8NB14)
T2 sequence (whole entry): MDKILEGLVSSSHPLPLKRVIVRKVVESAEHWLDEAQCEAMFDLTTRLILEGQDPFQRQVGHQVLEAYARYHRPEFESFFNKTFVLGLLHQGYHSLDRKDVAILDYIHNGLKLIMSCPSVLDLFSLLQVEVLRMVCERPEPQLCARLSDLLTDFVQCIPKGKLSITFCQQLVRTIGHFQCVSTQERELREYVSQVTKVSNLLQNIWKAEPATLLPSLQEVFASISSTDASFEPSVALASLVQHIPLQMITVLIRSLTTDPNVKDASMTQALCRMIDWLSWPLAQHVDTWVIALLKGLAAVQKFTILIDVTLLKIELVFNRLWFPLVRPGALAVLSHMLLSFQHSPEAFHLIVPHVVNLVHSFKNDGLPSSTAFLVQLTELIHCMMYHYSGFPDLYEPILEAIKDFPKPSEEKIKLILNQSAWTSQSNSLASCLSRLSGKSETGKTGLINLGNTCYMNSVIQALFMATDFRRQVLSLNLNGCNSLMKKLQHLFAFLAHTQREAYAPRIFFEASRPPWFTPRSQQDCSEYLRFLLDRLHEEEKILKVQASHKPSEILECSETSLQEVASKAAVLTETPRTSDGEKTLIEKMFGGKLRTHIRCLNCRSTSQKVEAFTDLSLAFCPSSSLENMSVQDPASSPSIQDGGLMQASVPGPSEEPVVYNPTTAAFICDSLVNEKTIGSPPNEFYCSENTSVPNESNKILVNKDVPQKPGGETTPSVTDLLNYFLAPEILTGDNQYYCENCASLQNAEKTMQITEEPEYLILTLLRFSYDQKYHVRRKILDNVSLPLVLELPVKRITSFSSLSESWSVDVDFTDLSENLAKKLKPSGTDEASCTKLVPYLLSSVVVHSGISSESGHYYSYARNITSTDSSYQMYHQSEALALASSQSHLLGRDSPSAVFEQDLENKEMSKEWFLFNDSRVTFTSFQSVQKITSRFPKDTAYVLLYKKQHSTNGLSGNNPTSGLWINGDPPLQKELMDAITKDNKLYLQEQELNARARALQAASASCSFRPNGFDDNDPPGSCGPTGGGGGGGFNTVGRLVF
Method in brief: as §1

USP39 = target: T3, USP39 (UniProt Q53GS9)
T3 sequence (whole entry): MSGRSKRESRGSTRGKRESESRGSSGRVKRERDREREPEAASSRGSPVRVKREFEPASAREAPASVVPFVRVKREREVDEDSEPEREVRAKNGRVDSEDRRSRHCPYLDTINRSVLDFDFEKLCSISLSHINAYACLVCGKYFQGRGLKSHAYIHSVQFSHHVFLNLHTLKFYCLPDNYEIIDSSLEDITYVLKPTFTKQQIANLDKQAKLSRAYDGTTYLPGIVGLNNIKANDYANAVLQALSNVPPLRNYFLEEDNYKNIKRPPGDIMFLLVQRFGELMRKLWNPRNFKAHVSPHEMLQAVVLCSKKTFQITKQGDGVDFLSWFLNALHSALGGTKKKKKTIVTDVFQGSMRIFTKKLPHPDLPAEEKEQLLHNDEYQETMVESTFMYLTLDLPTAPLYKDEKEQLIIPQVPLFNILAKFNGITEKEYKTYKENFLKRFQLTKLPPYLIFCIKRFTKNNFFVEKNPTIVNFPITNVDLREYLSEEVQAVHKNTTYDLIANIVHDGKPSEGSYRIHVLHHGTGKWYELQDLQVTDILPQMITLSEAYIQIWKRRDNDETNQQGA
Method in brief: as §1

USP4 = target: T4, USP4 (UniProt Q13107)
T4 sequence (whole entry): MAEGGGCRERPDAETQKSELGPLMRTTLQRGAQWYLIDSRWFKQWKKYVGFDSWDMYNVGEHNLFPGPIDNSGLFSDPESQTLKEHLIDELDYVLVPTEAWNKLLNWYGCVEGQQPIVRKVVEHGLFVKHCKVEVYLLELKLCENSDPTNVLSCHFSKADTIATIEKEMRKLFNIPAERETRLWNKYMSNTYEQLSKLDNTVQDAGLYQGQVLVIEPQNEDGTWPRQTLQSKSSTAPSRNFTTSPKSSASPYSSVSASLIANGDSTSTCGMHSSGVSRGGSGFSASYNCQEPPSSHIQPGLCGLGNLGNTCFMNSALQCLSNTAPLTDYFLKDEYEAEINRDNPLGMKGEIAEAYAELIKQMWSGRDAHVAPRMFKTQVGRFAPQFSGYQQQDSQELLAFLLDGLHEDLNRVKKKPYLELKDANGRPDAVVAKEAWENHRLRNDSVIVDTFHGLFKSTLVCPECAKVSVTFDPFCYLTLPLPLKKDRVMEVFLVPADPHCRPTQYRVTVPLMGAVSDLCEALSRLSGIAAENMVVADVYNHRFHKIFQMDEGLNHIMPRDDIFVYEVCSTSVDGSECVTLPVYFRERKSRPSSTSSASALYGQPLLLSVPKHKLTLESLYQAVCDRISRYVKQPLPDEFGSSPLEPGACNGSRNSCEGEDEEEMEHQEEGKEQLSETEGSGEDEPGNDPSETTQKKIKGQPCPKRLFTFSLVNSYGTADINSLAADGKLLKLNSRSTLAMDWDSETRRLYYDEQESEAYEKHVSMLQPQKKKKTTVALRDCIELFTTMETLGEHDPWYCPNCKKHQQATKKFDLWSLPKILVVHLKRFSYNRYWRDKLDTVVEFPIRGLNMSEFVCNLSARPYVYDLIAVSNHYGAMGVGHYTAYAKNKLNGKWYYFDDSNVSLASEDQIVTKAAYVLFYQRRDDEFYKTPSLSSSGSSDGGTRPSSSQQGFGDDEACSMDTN
Method in brief: as §1

Measured: log2 ratio of Biotin-Ahx-Ub-VS probe labelling

USP34, sequence (Q70CQ2 whole entry, the tested form may be a part): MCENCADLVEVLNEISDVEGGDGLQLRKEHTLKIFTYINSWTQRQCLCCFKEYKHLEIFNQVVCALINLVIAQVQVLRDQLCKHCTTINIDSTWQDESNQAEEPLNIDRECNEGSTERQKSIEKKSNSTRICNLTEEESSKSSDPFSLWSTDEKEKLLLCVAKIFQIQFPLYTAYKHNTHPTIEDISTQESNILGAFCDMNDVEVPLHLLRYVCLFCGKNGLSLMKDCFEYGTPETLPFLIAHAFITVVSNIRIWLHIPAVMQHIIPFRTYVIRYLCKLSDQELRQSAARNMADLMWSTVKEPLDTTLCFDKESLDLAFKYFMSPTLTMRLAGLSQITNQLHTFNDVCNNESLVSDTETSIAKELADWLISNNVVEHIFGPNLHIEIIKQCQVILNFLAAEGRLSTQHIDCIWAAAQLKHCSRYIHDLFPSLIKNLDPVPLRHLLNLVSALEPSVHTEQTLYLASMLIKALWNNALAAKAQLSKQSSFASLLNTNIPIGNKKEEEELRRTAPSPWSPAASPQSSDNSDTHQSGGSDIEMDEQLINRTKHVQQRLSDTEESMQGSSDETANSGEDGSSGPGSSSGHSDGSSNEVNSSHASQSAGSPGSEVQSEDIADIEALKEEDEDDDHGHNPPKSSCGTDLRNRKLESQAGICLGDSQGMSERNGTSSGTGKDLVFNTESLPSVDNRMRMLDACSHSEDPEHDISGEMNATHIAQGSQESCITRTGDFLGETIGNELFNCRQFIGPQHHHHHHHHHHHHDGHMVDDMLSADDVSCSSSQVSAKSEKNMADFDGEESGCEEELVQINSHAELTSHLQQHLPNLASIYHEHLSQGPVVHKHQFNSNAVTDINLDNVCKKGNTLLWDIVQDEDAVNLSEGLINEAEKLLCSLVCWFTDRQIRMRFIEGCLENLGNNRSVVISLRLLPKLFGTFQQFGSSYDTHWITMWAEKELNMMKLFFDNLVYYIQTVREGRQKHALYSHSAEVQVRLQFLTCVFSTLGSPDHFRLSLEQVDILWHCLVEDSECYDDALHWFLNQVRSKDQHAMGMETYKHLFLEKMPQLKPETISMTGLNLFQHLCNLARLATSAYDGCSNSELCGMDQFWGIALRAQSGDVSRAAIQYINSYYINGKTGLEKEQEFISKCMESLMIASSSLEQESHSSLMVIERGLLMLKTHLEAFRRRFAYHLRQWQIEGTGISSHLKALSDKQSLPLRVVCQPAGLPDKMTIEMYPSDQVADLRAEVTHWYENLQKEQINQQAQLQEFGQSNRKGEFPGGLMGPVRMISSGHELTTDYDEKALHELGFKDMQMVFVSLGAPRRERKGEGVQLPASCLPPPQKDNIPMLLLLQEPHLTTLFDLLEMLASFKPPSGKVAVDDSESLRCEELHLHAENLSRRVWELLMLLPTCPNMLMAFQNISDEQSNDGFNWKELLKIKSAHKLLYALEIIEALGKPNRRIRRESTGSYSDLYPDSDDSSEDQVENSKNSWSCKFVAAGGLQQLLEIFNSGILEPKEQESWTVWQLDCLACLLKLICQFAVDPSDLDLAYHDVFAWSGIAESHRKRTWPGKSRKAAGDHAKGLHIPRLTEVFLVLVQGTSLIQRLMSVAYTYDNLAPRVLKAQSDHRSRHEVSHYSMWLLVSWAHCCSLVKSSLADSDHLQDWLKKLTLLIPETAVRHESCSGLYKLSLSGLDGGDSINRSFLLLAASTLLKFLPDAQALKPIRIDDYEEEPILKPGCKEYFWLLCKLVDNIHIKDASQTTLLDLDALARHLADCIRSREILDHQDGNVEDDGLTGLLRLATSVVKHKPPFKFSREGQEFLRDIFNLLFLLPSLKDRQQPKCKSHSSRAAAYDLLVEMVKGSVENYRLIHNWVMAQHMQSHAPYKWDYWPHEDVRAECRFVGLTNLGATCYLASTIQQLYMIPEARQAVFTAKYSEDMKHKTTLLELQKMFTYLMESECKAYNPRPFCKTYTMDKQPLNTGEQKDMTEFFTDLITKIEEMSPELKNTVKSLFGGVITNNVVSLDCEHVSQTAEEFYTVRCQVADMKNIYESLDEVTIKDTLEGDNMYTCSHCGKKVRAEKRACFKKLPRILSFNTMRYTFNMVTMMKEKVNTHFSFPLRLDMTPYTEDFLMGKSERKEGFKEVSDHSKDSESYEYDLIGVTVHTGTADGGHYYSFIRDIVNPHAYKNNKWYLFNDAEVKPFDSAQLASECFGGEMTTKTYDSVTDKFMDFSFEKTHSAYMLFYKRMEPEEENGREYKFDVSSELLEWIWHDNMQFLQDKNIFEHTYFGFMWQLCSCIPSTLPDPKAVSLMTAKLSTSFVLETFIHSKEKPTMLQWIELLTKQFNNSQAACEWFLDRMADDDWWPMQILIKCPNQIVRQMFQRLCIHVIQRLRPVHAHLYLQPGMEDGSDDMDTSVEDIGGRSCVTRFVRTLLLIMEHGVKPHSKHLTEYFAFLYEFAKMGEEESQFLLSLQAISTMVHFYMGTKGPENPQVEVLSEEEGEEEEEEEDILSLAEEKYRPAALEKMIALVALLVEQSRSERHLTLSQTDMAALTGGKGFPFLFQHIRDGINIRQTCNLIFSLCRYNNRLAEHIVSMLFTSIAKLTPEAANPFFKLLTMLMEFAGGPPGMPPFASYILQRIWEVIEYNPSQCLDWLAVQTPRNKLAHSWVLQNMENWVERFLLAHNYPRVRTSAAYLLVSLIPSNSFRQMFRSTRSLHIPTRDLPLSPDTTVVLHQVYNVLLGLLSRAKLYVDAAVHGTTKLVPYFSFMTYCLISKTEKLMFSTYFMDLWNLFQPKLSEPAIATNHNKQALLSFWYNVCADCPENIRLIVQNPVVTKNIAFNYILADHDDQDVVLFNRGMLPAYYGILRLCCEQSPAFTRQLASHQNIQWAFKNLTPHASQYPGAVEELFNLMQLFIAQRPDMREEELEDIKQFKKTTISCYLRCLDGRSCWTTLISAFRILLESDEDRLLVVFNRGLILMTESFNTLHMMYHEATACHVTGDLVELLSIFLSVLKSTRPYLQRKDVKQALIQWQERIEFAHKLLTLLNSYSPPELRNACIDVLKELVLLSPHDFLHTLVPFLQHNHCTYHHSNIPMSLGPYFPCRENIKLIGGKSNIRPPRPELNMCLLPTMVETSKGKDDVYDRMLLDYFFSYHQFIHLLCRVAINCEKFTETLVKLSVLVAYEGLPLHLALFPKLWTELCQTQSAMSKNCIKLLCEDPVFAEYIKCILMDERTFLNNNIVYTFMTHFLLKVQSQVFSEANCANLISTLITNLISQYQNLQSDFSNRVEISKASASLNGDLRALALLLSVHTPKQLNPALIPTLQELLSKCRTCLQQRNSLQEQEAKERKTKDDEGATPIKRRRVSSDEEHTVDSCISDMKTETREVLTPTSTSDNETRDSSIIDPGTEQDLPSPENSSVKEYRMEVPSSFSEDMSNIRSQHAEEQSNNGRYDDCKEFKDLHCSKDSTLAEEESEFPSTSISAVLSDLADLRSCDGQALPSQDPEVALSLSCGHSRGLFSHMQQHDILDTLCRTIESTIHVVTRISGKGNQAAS

Cc1ccc(C)c(NC(=O)CCl)c1
inactive: USP34 -0.458 | USP36 -0.1 | USP38 -0.159 | USP39 0.199 | USP4 -0.443
